The supplement of paper PMC12669797
Where “and” joins values, the source holds several entries; their conditions need not be identical. Identical values can stand only once. ± gives the standard deviation of the averaged measurements.

Experiments:
ES2 = experiment: cell viability relative to DMSO control (MTS) (fraction of DMSO control); higher = more viable cells / less growth inhibition; settings: 10 µM; 48 h
Summary of the method: (§1)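 A 367-compound […] library was tested at a final concentration of 10 µM on TOV-21G and ES2 clear cell carcinoma cells (5000 cells per well, 96-well plates, pre-grown 24 h), with control wells receiving vehicle only. Following 48 h of exposure, CellTiter 96 AQueous One Solution was used as the manufacturer directs. This MTS assay gives cell viability as a fraction of the vehicle control.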

TOV-21G = experiment: as above; settings: 10 µM; 48 h
Summary of the method: as §1

Structure (SMILES) | cell viability (ES2) | cell viability (TOV-21G)
C/C(O)=C(\C#N)C(=O)Nc1cc(Br)ccc1Br | 1.06 ± 0.013 | 1.34 ± 0.19
C[C@H](CCC(=O)O)C[C@H](C)C[C@H](C)C(=O)/C=C(\O)[C@H](C)C[C@H](C)C/C=C/[C@@H](C)[C@@H](O)[C@@H](C)[C@@H](O)C[C@@H]1CC[C@@](C)([C@H]2CC[C@@](C)([C@@H](C)O)O2)O1 [Ionomycin] | 0.54 | 0.501
CC[C@@]1([C@@H]2O[C@@H]([C@H]3O[C@@](O)(CO)[C@H](C)C[C@@H]3C)C[C@@H]2C)CC[C@H]([C@]2(C)CC[C@]3(C[C@H](O)[C@@H](C)[C@@H]([C@@H](C)[C@@H](OC)[C@H](C)C(=O)O)O3)O2)O1 [Monensin] | 0.419 | 0.368
O[C@H]1[C@H]2[C@H](O)CCCN2C[C@H]1O [Swainsonine] | 0.98 | 0.689
CNc1ccc2oc(C[C@H]3O[C@@]4(CC[C@H]3C)O[C@H]([C@H](C)C(=O)c3ccc[nH]3)[C@H](C)C[C@H]4C)nc2c1C(=O)O | 0.425 | 0.284
CN[C@@H]1C[C@H]2O[C@@](C)([C@@H]1OC)n1c3ccccc3c3c4c(c5c6ccccc6n2c5c31)C(=O)NC4 [Staurosporine] | 0.301 | 0.239
CC1=C2C(=O)[C@H]3[C@@H](CC=C4C[C@@H](O)CC[C@@]43C)[C@@H]2CC[C@]12O[C@@H]1C[C@H](C)CN[C@H]1[C@H]2C [Jervine] | 1.04 | 1.64
CC1=C2C[C@H]3[C@@H](CC=C4C[C@@H](O)CC[C@@]43C)[C@@H]2CC[C@]12O[C@@H]1C[C@H](C)CN[C@H]1[C@H]2C [cyclopamine] | 0.92 | 0.927
CN1C(=O)[C@]2(Cc3cn([C@]45C[C@@]67SS[C@@](CO)(C(=O)N6[C@H]4Nc4ccccc45)N(C)C7=O)c4ccccc34)SS[C@@]1(CO)C(=O)N2C [Chetomin] | 0.32 | 0.254
CC(C)(O)/C=C/C(=O)[C@](C)(O)[C@H]1[C@H](O)C[C@@]2(C)[C@@H]3CC=C4[C@@H](C=C(O)C(=O)C4(C)C)[C@]3(C)C(=O)C[C@]12C [Cucurbitacin I] | 0.393 | 0.328
C[C@@H]1C[C@@H]([C@H](O)CC2CC(=O)NC(=O)C2)C(=O)[C@@H](C)C1 [Cycloheximide] | 0.547 | 0.373
C[C@@]1(CO)[C@H](O)CC[C@@]2(C)[C@H]1CC[C@H]1C[C@@H]3C[C@@]12CC[C@]3(O)CO [Aphidicolin] | 0.419 | 0.869
C[C@]12CCC(=O)C(O)=C1CC[C@@H]1[C@@H]2CC[C@]2(C)C(=O)CC[C@@H]12 [Formestane] | 1.11 | 1.32
CC(C)(C)c1cc(C=C(C#N)C#N)cc(Br)c1O | 0.94 ± 0.18 | 1.09 ± 0.034
COC[C@H]1OC(=O)c2coc3c2[C@@]1(C)C1=C(C3=O)[C@@H]2CCC(=O)[C@@]2(C)C[C@H]1OC(C)=O [Wortmannin] | 0.956 ± 0.059 | 0.6 ± 0.027
C[C@@H]1O[C@@H](O[C@H]2C[C@@H](O)[C@]3(CO)[C@H]4[C@H](O)C[C@]5(C)[C@@H](C6=CC(=O)OC6)CC[C@]5(O)[C@@H]4CC[C@]3(O)C2)[C@H](O)[C@H](O)[C@H]1O [Ouabain] | 0.439 | 0.279
Cc1sc2c(c1C)C(c1ccc(Cl)cc1)=N[C@@H](CC(=O)OC(C)(C)C)c1nnc(C)n1-2 | 0.502 | 0.305
C/C=C(/C)C(=O)O[C@H]1C(C)=C2[C@H]([C@@H]1OC(=O)CCCCCCC)[C@@](C)(OC(C)=O)C[C@H](OC(=O)CCC)[C@@]1(O)[C@H]2OC(=O)[C@@]1(C)O [Thapsigargin] | 0.505 | 0.348

Structure (SMILES) | cell viability (ES2) | cell viability (TOV-21G)
C=C1[C@@H](C)[C@H]2[C@H](Cc3ccccc3)NC(=O)[C@]23[C@H](OC(C)=O)/C=C/[C@@](C)(O)C(=O)[C@@H](C)C/C=C/[C@H]3[C@@H]1O [Cytochalasin D] | 0.498 | 0.472
NC(=S)N/N=C\c1coc2ccccc2c1=O.[Cl][Cu][Cl] [Akt Inhibitor XI] | 1.23 | 0.935
O=C(O)c1nn(Cc2ccc(Cl)cc2Cl)c2ccccc12 [Lonidamine] | 0.925 | 1.09
CC(=O)N[C@H]1[C@@H](O[C@@H]2O[C@H](CC(O)[C@H]3O[C@@H](n4ccc(=O)[nH]c4=O)[C@H](O)[C@@H]3O)[C@H](O)[C@H](O)[C@H]2NC(=O)/C=C/CC(C)C)O[C@H](CO)[C@@H](N)[C@@H]1O (some centres not stated) [Tunicamycin] | 1.19 | 1.03
O=C1NC(=O)c2c1c1c3ccccc3n3c1c1c2c2ccccc2n1[C@H]1CC[C@@H]3O1 | 0.973 and 1.25 | 1.01 and 1.24
N.N.[Cl][Pt][Cl] [Cisplatin] | 0.794 | 1.09
O=C1C2CCN(CC2)C1(CO)CO | 1.01 | 1.1
C[C@@]12C(=O)OC(=O)[C@]1(C)[C@H]1CC[C@@H]2O1 [Cantharidin] | 0.495 | 0.403
C[C@H]1O[C@@H](n2cnc3c(N)ncnc32)C[C@@H]1O [2',5'-dideoxyadenosine] | 0.972 | 1.05
CN1C(=O)CN=C(c2ccc(Cl)cc2)c2cc(Cl)ccc21 | 1.1 | 0.825
COC(=O)C1(OC)CC2OC1(C)n1c3ccccc3c3c4c(c5c6ccccc6n2c5c31)C(=O)N(C)C4 (configuration not stated) | 1 and 1.11 | 0.914 and 1.01
CC[C@H]1/C=C/C=C/C[C@@H](C)[C@H](O)[C@@](C)(O)C(=O)[C@@H](C)[C@H](O)[C@@H](C)C(=O)[C@@H](C)[C@H](O)[C@@H](C)/C=C/C(=O)O[C@@H]2[C@H](C)[C@H](CC1)O[C@]1(CC[C@H](C)[C@H](C[C@@H](C)O)O1)[C@H]2C [Oligomycin] | 0.67 | 0.535
C#CCN(C)C(C)Cc1ccccc1 (configuration not stated) [Deprenyl] | 1.12 | 1.01
CN(N=O)c1cc(O)ccc1O [Dephostatin] | 1.14 | 1.02
COc1ccc(C[C@H]2NC[C@H](O)[C@H]2OC(C)=O)cc1 [anisomycin] | 0.394 | 0.372
C[C@H]1CCC/C=C/[C@@H]2C[C@H](O)C[C@H]2[C@H](O)/C=C/C(=O)O1 [brefeldin A] | 0.355 | 0.407
CO[C@@H]1C[C@@H](C[C@H]2CC[C@H](C)[C@H]([C@@H](C)C(=O)O)O2)O[C@]2(O[C@](C)([C@H]3CC[C@@](C)([C@@H]4O[C@@H]([C@H]5O[C@@](O)(CO)[C@H](C)C[C@@H]5C)C[C@@H]4C)O3)C[C@H]2C)[C@@H]1C [Nigericin] | 0.437 | 0.344
O=C1Nc2ccccc2C2(CCN(CCc3ccc(C(F)(F)F)cc3)CC2)O1 | 0.915 | 1.12
